Experimental findings from PubChem BioAssay are described below.

Calls of active or inactive are those of the source. Unless noted, no rule for the calls is given here.

Assay [1] can be described thus: anti-His antibody binders, primary screen, artefact control for SMM control protein annotation, biochemical, small-molecule microarray, 635 nm fluorescence (AID 1128).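 Also: score merges feature fluorescence with signal-to-noise for each printed compound spot.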 To be noted: anti-His Alexa647 antibody binding, higher = more signal.
Assay [2] relates to Human papillomavirus type 1a E7 protein (residues 1-88). Briefly: HPV1a E7 small-molecule binders, primary screen, biochemical, small-molecule microarray, residues 1-88, 635 nm (AID 1129). To be noted: small-molecule microarray binding, fluorescence 635 nm; higher = more signal.
The target of assay [3] is Focal adhesion kinase 1 (Homo sapiens) (UniProt Q05397). Nature of the assay: small-molecule microarray binders of FAK, primary screen, biochemical, 635/667 nm fluorescence, BSA, DTT (AID 1130).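 Also: composite of spot emission at 667 nm and signal to noise over triplicate slides.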 Conditions: PTK2 binding, 635 nm fluorescence, higher = more signal.
Chain of Focal adhesion kinase 1 (Homo sapiens) (Q05397 whole entry, looked up): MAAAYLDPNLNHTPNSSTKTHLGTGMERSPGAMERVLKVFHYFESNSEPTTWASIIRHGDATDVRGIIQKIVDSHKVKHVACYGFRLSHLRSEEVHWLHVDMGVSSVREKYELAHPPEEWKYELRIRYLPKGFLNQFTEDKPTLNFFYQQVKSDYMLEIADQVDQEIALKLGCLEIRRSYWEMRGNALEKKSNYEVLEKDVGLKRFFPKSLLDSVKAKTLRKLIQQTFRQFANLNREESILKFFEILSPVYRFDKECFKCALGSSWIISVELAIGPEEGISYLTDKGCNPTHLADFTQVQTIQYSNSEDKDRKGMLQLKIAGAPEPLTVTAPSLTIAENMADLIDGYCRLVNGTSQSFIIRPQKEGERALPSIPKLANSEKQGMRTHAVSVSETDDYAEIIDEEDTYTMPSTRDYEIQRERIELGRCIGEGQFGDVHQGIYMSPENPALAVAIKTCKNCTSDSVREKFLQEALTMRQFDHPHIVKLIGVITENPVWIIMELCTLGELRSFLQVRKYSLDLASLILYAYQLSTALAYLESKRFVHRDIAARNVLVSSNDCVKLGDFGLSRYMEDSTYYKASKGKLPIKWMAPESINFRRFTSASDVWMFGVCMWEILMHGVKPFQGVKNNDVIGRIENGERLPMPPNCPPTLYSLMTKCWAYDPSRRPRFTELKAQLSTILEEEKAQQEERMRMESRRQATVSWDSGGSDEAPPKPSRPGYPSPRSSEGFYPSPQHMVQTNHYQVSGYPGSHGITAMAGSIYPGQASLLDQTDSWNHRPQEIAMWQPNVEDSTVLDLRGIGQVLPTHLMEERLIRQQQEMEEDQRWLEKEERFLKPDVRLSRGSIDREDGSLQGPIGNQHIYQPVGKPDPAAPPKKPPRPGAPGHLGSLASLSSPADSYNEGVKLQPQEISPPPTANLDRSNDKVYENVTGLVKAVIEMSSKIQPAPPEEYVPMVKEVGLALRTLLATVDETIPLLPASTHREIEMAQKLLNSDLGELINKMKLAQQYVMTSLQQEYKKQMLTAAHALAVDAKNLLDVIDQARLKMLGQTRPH
Assay [4] relates to Fibrinogen (Alexa647-labelled). Briefly: fibrinogen binders on compound microarrays, profiling panel, artefact control for SMM control-protein annotation, biochemical, small-molecule microarray, 635/667 nm fluorescence (AID 1131).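 Also: z-score merges 667 nm fluorescence with per-spot signal-to-noise over triplicate slides.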 Conditions: fibrinogen-A647 binding fluorescence, higher = more signal.
Assay [5] concerns the target Follistatin (Homo sapiens) (UniProt P19883). Nature of the assay: follistatin binders on small-molecule microarrays, primary screen, biochemical, small-molecule microarray, 635/667 nm fluorescence (AID 1132). Conditions: FST binding, 635 nm fluorescence, higher = more signal.
The target of assay [6] is Fibroblast growth factor 2 (Homo sapiens) (UniProt P09038). Nature of the assay: FGF2 binders on small-molecule microarrays, primary screen, biochemical, small-molecule microarray, 635/667 nm fluorescence (AID 1133). To be noted: small-molecule microarray binding, FGF2, fluorescence 635/667; higher = more signal.
Chain of Fibroblast growth factor 2 (Homo sapiens) (P09038 whole entry, looked up): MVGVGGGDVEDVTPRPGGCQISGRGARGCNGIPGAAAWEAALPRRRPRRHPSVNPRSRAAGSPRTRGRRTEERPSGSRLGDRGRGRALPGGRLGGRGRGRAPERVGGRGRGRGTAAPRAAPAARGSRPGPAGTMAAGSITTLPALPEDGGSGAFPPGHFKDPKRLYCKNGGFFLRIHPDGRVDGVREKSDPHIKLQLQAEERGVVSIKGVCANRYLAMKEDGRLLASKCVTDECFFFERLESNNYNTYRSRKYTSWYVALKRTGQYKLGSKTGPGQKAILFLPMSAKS
Assay [7] can be described thus: mitochondrial membrane potential change in A549 cells, profiling panel, cell-based, JC-1 fluorescence, basal, 24 h, 100 nL (AID 1138).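 Also: A549 lung adenocarcinoma cells under basal conditions with no added stimulus; test concentration not given here.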 Conditions: higher = more signal.
The subject of the next assay is Lefty1. Briefly: Lefty1 binders on small-molecule microarrays, primary screen, biochemical, small-molecule microarray, 635/667 nm fluorescence (AID 1139). Conditions: small-molecule microarray binding, fluorescence 635/667; higher = more signal.
Assay [8] deals with wheat germ agglutinin (Triticum aestivum), Alexa647-labelled. Briefly: wheat germ agglutinin binders on compound microarrays, profiling panel, artefact control for SMM control-protein annotation, biochemical, small-molecule microarray, 635/667 nm fluorescence (AID 1140).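 Also: score merges 667 nm feature emission with signal to noise over triplicate slides.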 Conditions: WGA-A647 binding, 635 nm fluorescence, higher = more signal.
For assay [9], the target named is Luciferin 4-monooxygenase (Photinus pyralis) (UniProt P08659). Briefly: firefly luciferase enzyme inhibitors, primary screen, biochemical, luminescence, purified enzyme, 2006 set (AID 1141).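 Also: cell-free assay with purified firefly luciferase at 100 ng per well in PBS; test concentration not given here.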 To be noted: SteadyGlo luminescence, 30 min, higher = more signal, called active from +8 up or from −8 down.
Chain of Luciferin 4-monooxygenase (Photinus pyralis) (P08659 whole entry, looked up): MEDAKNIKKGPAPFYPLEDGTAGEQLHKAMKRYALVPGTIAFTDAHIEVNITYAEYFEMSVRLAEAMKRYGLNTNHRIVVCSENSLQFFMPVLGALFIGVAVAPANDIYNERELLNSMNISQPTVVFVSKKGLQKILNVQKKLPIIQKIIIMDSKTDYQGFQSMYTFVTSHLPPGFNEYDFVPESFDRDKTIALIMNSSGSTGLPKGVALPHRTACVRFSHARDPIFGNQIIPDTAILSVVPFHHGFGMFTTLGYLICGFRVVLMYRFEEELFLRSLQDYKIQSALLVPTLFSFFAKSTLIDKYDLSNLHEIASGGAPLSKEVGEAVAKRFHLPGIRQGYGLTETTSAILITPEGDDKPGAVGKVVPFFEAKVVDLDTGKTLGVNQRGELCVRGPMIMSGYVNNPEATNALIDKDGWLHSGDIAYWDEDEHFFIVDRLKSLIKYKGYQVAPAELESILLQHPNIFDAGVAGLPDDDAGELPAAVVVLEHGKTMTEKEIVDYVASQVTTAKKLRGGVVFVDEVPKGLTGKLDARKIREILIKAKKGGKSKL
Assay [10] concerns Wnt5a (protein binding on small-molecule microarray). Nature of the assay: Wnt5a binders on small-molecule microarray, primary screen, biophysical, 635/667 nm fluorescence (AID 1142).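 Also: fluorescence read at 667 nm with signal to noise per printed feature.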 To be noted: 635 nm fluorescence, higher = more signal.
Assay [11] in a line: cell viability in Huh7 cells, primary screen, cytotoxicity control for HCV replication inhibitor project, CellTiter-Glo luminescence, basal, 48 h (AID 1143).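 Also: Huh7 hepatoma cells carrying a hepatitis C replication reporter with no stimulus; test concentration not given here.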 Conditions: Huh7 HCV replicon, higher = more signal, called active from +8 up or from −8 down. In general terms: Cellular ATP, detected with luciferase, serves as a proxy for viable cell number.
Assay [12] can be described thus: P. aeruginosa biofilm formation inhibitors, primary screen, PAO1 strain, BacTiter-Glo luminescence, LB-PBS (AID 1144). Conditions: 12 h, higher = more signal.
Assay [13] is described as follows: CREB reporter modulators without forskolin, primary screen, cell-based, PC12, CRE-LacZ reporter, unstimulated (AID 1145). Conditions: no forskolin, luminescence, 4.5 h, higher = more signal, called active from +8 up or from −8 down.
The nature of assay [14]: CREB reporter modulators under forskolin, primary screen, cell-based, PC12, CRE-LacZ reporter, forskolin-stimulated (AID 1146).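 Also: PC12 cells with 6xCRE LacZ reporter stimulated by forskolin 10 µM; beta-galactosidase reporter signal reflecting CREB driven transcription.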 Conditions: luminescence, 4.5 h, higher = more signal, called active from +8 up or from −8 down.
Assay [15] has as its target Streptavidin (Streptomyces avidinii) (UniProt P22629). Nature of the assay: streptavidin binders on small-molecule microarray, primary screen, artefact control for SMM compound annotation, biophysical, 635/667 nm fluorescence (AID 1147).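 Also: signal reflects streptavidin binding to arrayed compounds as a control protein.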 Conditions: streptavidin binding, higher = more signal.
The nature of assay [16]: small-molecule binders of probe aInhba, primary screen, biochemical, small-molecule microarray, 635/667 nm fluorescence (AID 1148).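 Also: score merges 667nm spot fluorescence with signal-to-noise for antibody binding to printed compounds.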 To be noted: higher = more signal.
Assay [17] addresses Torsin-1A (Homo sapiens) (UniProt O14656). Nature of the assay: torsin A binders from cell lysate, primary screen, small-molecule microarray, wild-type, 635/667 nm (AID 1149). To be noted: COS7 hTOR1A-WT lysate, 635 nm fluorescence, higher = more signal.
Assay [18] has the same target. Briefly: small-molecule binders of mutant TOR1A in lysate, primary screen, cell lysate, small-molecule microarray, COS7 lysate, 635/667 nm fluorescence (AID 1150).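 Also: score pools 667 nm emission and signal to noise measuring lysate protein binding.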 Conditions: COS7 hTOR1A mutant lysate, 635 nm fluorescence, higher = more signal.
In assay [19] the test system is Sonic hedgehog protein (Shh). Briefly: small-molecule binders of Shh protein, primary screen, biochemical, small-molecule microarray, 635/667 nm fluorescence (AID 1151).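 Also: Shh protein binding to compounds spotted on small-molecule microarray slides; score combines spot fluorescence intensity with signal-to-noise across triplicate slides.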 To be noted: small-molecule microarray binding, 635 nm fluorescence; higher = more signal.

Chain of Follistatin (Homo sapiens) (P19883 whole entry, looked up): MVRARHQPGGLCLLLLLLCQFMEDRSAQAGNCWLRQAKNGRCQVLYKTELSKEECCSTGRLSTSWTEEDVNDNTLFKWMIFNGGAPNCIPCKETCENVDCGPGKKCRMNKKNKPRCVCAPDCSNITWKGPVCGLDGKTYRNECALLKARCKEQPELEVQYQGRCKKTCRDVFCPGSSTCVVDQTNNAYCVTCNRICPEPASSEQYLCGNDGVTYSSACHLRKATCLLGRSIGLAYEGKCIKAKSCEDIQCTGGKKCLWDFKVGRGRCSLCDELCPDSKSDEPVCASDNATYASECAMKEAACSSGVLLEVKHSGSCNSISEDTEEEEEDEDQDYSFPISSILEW
Chain of Torsin-1A (Homo sapiens) (O14656 whole entry, looked up): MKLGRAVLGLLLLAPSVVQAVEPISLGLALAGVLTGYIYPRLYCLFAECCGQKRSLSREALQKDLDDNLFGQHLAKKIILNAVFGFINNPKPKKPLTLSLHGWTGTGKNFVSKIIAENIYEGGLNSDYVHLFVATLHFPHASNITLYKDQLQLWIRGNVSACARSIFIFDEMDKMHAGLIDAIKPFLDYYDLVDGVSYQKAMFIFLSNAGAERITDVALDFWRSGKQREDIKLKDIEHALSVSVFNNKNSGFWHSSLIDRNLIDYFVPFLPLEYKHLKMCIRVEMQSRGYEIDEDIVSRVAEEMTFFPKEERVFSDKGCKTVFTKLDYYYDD
Chain of Streptavidin (Streptomyces avidinii) (P22629 whole entry, looked up): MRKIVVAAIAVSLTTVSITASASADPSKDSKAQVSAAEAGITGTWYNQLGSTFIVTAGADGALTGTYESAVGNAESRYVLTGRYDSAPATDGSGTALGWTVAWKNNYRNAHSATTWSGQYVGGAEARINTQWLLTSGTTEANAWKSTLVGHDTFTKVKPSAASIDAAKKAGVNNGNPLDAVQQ

For `O=C1C2C=CC(C(O)c3ccc(F)cc3)N(Nc3ccc([N+](=O)[O-])cc3)C2C(=O)N1c1ccccc1` (stereo not given), the composite z-score is 1.76 in assay [1]; 0.705 in [2]; 0.789 in assay [3]; 1.02 in assay [4]; 0.282 in assay [5]; -0.0449 in [6]. Moreover, the composite z-score in the assay on Lefty1 is 0.16; in assay [8] it was 1.09; in [10], 0.241; in [15], 1.39; in assay [16] it was 0.0487; in the assay with Torsin-1A (Homo sapiens) [17], -0.232. In addition, the composite z-score was 0.187 in the assay with Torsin-1A (Homo sapiens) [18] and -0.241 in [19]. The z-score in assay [7] was -0.433; in [9], 1.43 (inactive); in assay [11] it was -0.0129 (inactive); in [12], -0.615 (inactive); in [13], -0.415 (inactive); in [14], 0.15 (inactive).
In the case of `CC(C)Cc1ccc(CN2CC[C@@H](N)C2)cc1`, the composite z-score is -0.273 in assay [1]; -1.63 in [2]; -0.0574 in assay [3]; -0.0978 in [4]; -0.304 in assay [5]; -0.847 in assay [6]. For the same molecule, the composite z-score is 0.0735 with Lefty1; -0.314 in assay [8]; -0.544 in assay [10]; -1.27 in assay [15]; -0.0357 in assay [16]; -1.79 in the assay with Torsin-1A (Homo sapiens) [17]. The composite z-score in the assay with Torsin-1A (Homo sapiens) [18] is -0.677; in assay [19], -0.0963. The z-score in assay [7] is 1.85; in assay [9], 0.824 (inactive); in [11], -3.26 (inactive); in assay [12] it was -1.53 (inactive); in [13] it was -0.688 (inactive); in assay [14] it was 1.52 (inactive).
Regarding `O=C1[C@H]2C=C(I)[C@H](C[C@@H]2OCCCCO)[C@@]12CO2`, the composite z-score is -0.276 in [1]; 0.0789 in [2]; 0.465 in [3]; -0.327 in assay [4]; 0.167 in [5]; -0.0868 in assay [6]. Further, the composite z-score was 0.115 in the assay on Lefty1; -0.428 in [8]; -0.163 in assay [10]; -0.162 in assay [15]; -0.025 in assay [16]; 0.953 with Torsin-1A (Homo sapiens) [17]. Besides, the results for the composite z-score (in the assay with Torsin-1A (Homo sapiens) [18]; in [19]) were 0.625 and 0.745, respectively. In addition, the z-score is -0.106 in [7]; 0.291 (inactive) in assay [9]; 0.634 (inactive) in [11]; -0.0455 (inactive) in assay [12]; -0.235 (inactive) in assay [13]; 1.6 (inactive) in assay [14].
For `[N-]=[N+]=NCc1ccccc1[C@H]1OC(c2ccc(OCCCO)cc2)=N[C@@]1(Cc1ccccc1)C(=O)N1CCCCC1`, the composite z-score in assay [1] was found to be 0.777; in assay [2] it was 1.23; in assay [3], 0.795; in assay [4], 1; in assay [5], 1.45; in assay [6] it was 1.52. Also, the composite z-score in the assay with Lefty1 was 0.944; in [8], 0.834; in assay [10], 1.5; in assay [15] it was 0.733; in assay [16] it was 0.204; with Torsin-1A (Homo sapiens) [17], 0.178. In addition, the composite z-score in the assay with Torsin-1A (Homo sapiens) [18] was found to be 0.392; in assay [19], 0.413. For the same molecule, the z-score was 0.779 in assay [7]; 0.486 (inactive) in [9]; -5.29 (inactive) in [11]; 0.437 (inactive) in [12]; -0.16 (inactive) in assay [13]; 0.357 (inactive) in assay [14].
In the case of `O=C(CS)NCCCCCNC(=O)[C@H]1C[C@H]2C(=O)NCC(=O)N2[C@H]1c1ccc(O)cc1`, the composite z-score in [1] was -0.0453; in [2], -1.16; in [3], -0.437; in assay [4], -3.23; in [5], -0.0739; in [6] it was 0.258. In addition, the composite z-score in the assay on Lefty1 is 0.0911; in assay [8] it was -0.125; in [10] it was -0.55; in assay [15], -1.11; in [16], -0.264; with Torsin-1A (Homo sapiens) [17], -0.518. For the same molecule, the composite z-score is 0.113 with Torsin-1A (Homo sapiens) [18] and 0.0174 in assay [19]. In addition, the z-score in assay [7] was -0.0966; in assay [9] it was 0.612 (inactive); in [11], -0.173 (inactive); in assay [12], -0.196 (inactive); in assay [13] it was -1.49 (inactive); in assay [14] it was -0.684 (inactive).
